Experimental data taken from PubChem BioAssay.
Active and inactive are the calls of the source.

What was measured:
[1] = system: PRMT1 (protein arginine N-methyltransferase 1); experiment: PRMT1 binders on small-molecule microarrays, primary screen, biochemical, small-molecule microarray, 635 nm fluorescence (AID 1088); conditions: small-molecule microarray binding, higher = more signal;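 further: binding of Prmt1 protein to compounds spotted on small-molecule microarray slides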
[2] = yeast growth modulation, basal conditions, primary screen, YJM789 clinical isolate, OD600, 24 h (AID 1089);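 further: growth of clinical yeast isolate S. cerevisiae YJM 789 seeded 1000 cells per well; test concentration not given here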; conditions: S. cerevisiae YJM789 growth, higher = more signal, called active from +8 up or from −8 down
[3] = fission yeast growth modulation, primary screen, strain 972, OD600, 24 h, no modulator (AID 1090);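 further: basal condition with compound alone and no growth modifier present; test concentration not given here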; conditions: S. pombe 972 growth, higher = more signal, called active from +8 up or from −8 down
[4] = S. cerevisiae growth modulation with rapamycin, primary screen, strain BY4716, OD600, 96 h (AID 1091); conditions: higher = more signal, called active from +8 up or from −8 down; further: test concentration not given here
[5] = target: Torsin-1A-interacting protein 2 (Homo sapiens) (UniProt Q8NFQ8); experiment: LULL1 binders on small-molecule microarray, primary screen, cell lysate, human LULL1 lysate, 635/667 nm fluorescence (AID 1092); conditions: hLULL1 lysate binding, 635 nm fluorescence, higher = more signal;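 further: probe is lysate of COS7 cells overexpressing human LULL1; score merges per-feature 667 nm fluorescence with signal-to-noise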
[6] = E. coli growth modulation, two-sided OD650, primary screen, E. coli filamentation project, strain DRC41, 24 h (AID 1093); conditions: OD650, 24 h, higher = more signal, called active from +8 up or from −8 down;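 further: MC1000 strain lacking acrAB efflux and sulA so SOS filamentation is blocked; test concentration not given here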
[7] = small-molecule microarray binders of probe aLefty2, primary screen, biochemical, biotinylated probe, 635/667 nm fluorescence (AID 1094); conditions: higher = more signal;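 further: score merges spot fluorescence near 667 nm with spot signal-to-noise ratio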
[8] = system: Noggin (protein binding on small-molecule microarray); experiment: Noggin binders on small-molecule microarray, primary screen, biochemical, 635/667 nm fluorescence (AID 1095); conditions: 635 nm fluorescence, higher = more signal;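 further: score merges 667 nm feature fluorescence with signal to noise over triplicate slides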
[9] = target: Neurogenic locus notch homolog protein 3 (Homo sapiens) (UniProt Q9UM47); experiment: NOTCH3 binders on small-molecule microarray, primary screen, biochemical, 635/667 nm fluorescence (AID 1096); conditions: NOTCH3 binding, 635 nm fluorescence, higher = more signal
[10] = small-molecule microarray binders of probe aEGFR, primary screen, biochemical, biotinylated probe, 635/667 nm fluorescence (AID 1097); conditions: higher = more signal;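 further: probe is a biotinylated anti-EGFR antibody binding compounds printed on slides; score combines fluorescence near 667 nm and signal to noise of each spot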
[11] = system: Plasmodium falciparum Sir2 (PF13_0152, Sir2A); experiment: pfSir2 binders on small-molecule microarrays, primary screen, biochemical, small-molecule microarray, 635 nm fluorescence (AID 1098); conditions: small-molecule microarray binding, fluorescence 635 nm; higher = more signal;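 further: score merges spot fluorescence intensity with its signal-to-noise ratio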
[12] = small-molecule microarray binders of probe aDKK1, primary screen, biochemical, biotinylated probe, 635/667 nm fluorescence (AID 1099); conditions: higher = more signal;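 further: score merges 667nm spot fluorescence with signal to noise across triplicate slides; reference of the scale not given here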
[13] = small-molecule microarray binders of probe aCHRDL2, primary screen, biochemical, biotinylated probe, 635/667 nm fluorescence (AID 1100); conditions: higher = more signal
[14] = splicing luciferase reporter signal modulators, primary screen, spliceosome inhibition project, cell-based, HEK293, splice +/- reporter (AID 1101); conditions: luminescence, 24 h, higher = more signal, called active from +8 up or from −8 down;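 further: HEK293 cells carrying a splicing-competent luciferase reporter gene; test concentration not given here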
[15] = target: Fibroblast growth factor 10 (Homo sapiens) (UniProt O15520); experiment: FGF10 binders on small-molecule microarrays, primary screen, biochemical, small-molecule microarray, 635 nm fluorescence (AID 1102); conditions: FGF10 binding, fluorescence 635 nm, higher = more signal
[16] = system: glycogen synthase kinase-3 (GSK3A per assay name; protocol says GSK3B); experiment: GSK3 binders on small-molecule microarrays, primary screen, biochemical, small-molecule microarray, 635 nm fluorescence, GSK3A (AID 1103); conditions: small-molecule microarray binding, fluorescence 635 nm; higher = more signal; further: the record names both GSK3A and GSK3B
[17] = target: Epidermal growth factor receptor (Homo sapiens) (UniProt P00533); experiment: EGFR binders on small-molecule microarrays, primary screen, biochemical, small-molecule microarray, 635 nm fluorescence (AID 1104); conditions: EGFR binding, higher = more signal;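 further: score merges 667 nm emission intensity with spot signal to noise over triplicate slides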
[18] = target: Follistatin-related protein 3 (Homo sapiens) (UniProt O95633); experiment: FSTL3 binders on small-molecule microarrays, primary screen, biochemical, small-molecule microarray, 635 nm fluorescence (AID 1105); conditions: FSTL3 binding, higher = more signal;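 further: score merges emission near 667 nm and signal to noise per printed spot across three slides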
[19] = target: Dickkopf-related protein 1 (Homo sapiens) (UniProt O94907); experiment: DKK1 binders on small-molecule microarrays, primary screen, biochemical, small-molecule microarray, 635 nm fluorescence scan (AID 1106); conditions: DKK1 binding, higher = more signal;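 further: score merges emission near 667 nm with signal to noise over three replicate slides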
[20] = system: Inhibin beta A chain (activin A); experiment: INHBA (activin A) binders on microarrays, primary screen, biochemical, small-molecule microarray, 635 nm fluorescence scan (AID 1107); conditions: small-molecule microarray binding, higher = more signal;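 further: mouse activin A protein probed at 4.33 µg/mL on printed slides; score merges bound-protein fluorescence near 667 nm with spot signal-to-noise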

Sequence of Epidermal growth factor receptor (Homo sapiens) (P00533 whole entry, looked up): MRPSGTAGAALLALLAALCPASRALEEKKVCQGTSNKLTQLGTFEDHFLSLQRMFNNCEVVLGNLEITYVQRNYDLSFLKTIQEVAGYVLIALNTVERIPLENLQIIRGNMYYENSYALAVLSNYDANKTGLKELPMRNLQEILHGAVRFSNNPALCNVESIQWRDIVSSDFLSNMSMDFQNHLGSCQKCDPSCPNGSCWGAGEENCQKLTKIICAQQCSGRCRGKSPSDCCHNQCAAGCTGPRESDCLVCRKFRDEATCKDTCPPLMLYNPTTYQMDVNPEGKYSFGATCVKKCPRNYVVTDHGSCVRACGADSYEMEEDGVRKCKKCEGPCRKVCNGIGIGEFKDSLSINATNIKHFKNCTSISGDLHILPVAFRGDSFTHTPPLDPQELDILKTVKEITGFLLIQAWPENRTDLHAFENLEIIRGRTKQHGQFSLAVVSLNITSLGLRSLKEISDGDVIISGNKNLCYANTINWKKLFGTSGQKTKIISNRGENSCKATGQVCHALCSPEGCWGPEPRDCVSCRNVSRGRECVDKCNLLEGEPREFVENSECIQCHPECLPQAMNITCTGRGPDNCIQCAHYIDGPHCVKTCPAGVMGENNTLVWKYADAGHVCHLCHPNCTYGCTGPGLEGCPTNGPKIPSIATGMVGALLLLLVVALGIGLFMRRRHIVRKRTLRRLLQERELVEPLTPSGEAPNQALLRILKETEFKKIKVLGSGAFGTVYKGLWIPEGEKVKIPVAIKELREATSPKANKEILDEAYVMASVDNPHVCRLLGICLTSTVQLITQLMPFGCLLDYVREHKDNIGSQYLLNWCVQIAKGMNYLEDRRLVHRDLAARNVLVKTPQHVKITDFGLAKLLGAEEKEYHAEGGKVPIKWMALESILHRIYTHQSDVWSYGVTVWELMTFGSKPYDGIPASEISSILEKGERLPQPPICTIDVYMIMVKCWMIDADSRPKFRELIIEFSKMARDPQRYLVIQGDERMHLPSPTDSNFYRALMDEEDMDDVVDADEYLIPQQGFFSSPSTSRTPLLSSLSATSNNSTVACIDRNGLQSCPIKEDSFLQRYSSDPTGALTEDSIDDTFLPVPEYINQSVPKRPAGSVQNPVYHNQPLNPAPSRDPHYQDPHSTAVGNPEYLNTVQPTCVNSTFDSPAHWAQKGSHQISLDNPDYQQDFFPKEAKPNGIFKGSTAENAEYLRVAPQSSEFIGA
Sequence of Fibroblast growth factor 10 (Homo sapiens) (O15520 whole entry, looked up): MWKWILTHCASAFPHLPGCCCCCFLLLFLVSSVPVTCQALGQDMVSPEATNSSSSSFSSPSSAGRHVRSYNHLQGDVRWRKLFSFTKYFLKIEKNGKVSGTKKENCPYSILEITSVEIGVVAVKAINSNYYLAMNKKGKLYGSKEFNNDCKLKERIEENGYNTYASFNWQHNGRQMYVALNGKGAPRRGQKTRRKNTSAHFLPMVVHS
Sequence of Follistatin-related protein 3 (Homo sapiens) (O95633 whole entry, looked up): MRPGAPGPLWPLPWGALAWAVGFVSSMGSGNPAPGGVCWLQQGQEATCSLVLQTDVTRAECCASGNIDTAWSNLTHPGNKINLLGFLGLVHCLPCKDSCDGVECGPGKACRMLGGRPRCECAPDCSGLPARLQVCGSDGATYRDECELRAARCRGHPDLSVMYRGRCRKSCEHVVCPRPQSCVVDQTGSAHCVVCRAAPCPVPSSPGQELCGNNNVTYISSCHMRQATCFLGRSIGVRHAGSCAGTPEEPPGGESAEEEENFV
Sequence of Torsin-1A-interacting protein 2 (Homo sapiens) (Q8NFQ8 whole entry, looked up): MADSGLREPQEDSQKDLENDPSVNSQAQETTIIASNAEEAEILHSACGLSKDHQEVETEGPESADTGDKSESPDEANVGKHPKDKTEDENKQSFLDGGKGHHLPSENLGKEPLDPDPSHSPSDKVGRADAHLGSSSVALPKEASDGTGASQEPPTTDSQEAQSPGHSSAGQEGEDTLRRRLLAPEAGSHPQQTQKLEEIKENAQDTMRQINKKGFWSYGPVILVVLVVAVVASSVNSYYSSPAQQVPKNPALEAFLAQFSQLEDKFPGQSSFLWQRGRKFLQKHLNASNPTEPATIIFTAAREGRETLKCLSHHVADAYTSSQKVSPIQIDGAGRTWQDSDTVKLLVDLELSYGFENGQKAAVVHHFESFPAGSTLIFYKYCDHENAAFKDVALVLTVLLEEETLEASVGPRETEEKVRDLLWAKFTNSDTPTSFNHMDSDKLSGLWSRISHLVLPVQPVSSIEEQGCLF
Sequence of Dickkopf-related protein 1 (Homo sapiens) (O94907 whole entry, looked up): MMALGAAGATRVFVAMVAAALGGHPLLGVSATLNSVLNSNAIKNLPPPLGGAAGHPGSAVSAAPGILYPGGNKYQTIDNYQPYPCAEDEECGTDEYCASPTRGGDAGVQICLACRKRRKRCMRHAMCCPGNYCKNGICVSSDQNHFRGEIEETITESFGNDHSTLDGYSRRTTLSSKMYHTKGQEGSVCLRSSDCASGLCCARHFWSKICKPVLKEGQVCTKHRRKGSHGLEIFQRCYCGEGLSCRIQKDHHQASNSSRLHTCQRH
Sequence of Neurogenic locus notch homolog protein 3 (Homo sapiens) (Q9UM47 whole entry, looked up): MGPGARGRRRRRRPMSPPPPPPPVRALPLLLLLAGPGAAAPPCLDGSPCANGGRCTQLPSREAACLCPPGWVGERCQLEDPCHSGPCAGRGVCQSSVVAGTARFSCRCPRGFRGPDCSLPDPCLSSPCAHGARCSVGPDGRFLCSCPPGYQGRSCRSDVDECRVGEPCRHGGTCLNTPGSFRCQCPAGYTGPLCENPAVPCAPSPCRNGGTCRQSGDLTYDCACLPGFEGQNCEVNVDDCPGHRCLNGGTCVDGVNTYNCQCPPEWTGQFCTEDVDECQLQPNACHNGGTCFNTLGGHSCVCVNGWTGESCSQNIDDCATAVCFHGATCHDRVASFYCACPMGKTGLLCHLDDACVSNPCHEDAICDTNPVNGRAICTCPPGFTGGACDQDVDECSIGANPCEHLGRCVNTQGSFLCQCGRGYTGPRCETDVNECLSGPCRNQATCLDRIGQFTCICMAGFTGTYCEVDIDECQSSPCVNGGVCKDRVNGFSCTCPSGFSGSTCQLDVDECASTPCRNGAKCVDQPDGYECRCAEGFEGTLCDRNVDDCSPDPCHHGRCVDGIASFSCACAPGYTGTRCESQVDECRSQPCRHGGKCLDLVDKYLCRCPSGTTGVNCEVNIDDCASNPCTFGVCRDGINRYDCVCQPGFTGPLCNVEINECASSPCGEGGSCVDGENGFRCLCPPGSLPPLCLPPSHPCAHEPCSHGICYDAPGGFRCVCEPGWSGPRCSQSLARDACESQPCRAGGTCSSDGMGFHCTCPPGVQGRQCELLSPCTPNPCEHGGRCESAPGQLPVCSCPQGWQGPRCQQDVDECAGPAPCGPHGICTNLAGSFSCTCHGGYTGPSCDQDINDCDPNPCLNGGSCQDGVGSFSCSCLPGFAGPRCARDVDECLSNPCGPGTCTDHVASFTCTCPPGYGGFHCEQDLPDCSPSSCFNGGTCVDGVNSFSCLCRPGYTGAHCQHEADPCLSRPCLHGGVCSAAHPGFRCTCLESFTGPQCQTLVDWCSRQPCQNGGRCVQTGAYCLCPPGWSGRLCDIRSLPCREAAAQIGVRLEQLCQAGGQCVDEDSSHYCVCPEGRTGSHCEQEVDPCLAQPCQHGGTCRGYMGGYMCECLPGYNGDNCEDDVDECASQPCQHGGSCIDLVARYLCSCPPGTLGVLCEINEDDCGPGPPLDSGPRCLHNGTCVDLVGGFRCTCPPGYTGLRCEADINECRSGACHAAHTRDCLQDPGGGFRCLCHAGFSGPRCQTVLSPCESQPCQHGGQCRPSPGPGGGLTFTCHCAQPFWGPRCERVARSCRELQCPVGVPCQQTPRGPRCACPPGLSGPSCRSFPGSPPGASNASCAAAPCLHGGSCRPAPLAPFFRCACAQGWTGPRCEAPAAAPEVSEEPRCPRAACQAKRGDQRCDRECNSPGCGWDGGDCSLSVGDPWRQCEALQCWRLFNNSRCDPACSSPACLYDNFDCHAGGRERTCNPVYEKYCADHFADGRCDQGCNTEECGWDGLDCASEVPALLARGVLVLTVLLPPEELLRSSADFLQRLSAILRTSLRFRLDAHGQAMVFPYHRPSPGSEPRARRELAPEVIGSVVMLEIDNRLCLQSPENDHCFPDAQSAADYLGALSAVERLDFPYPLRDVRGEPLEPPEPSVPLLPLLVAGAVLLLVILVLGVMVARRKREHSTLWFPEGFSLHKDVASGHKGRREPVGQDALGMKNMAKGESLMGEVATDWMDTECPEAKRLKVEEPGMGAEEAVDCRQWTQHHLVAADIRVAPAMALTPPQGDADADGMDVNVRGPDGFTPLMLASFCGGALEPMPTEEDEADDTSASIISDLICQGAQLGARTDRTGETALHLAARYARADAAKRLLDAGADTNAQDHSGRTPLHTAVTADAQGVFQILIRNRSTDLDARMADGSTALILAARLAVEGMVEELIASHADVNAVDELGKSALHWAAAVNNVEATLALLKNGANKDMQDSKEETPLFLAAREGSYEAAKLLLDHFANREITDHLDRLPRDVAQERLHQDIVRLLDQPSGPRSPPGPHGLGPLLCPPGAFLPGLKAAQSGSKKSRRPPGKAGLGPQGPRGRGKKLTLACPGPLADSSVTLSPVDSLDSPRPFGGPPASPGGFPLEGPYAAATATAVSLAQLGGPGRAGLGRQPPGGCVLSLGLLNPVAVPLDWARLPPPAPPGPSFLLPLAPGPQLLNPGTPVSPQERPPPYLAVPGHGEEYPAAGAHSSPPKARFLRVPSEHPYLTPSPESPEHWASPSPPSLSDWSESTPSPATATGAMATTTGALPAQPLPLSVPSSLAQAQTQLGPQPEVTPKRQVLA

Row | Compound | composite z-score [1] | z-score [2] | z-score [3] | z-score [4] | composite z-score [5] | z-score [6] | composite z-score [7] | composite z-score [8] | composite z-score [9] | composite z-score [10] | composite z-score [11] | composite z-score [12] | composite z-score [13] | z-score [14] | composite z-score [15] | composite z-score [16] | composite z-score [17] | composite z-score [18] | composite z-score [19] | composite z-score [20]
1 | C=C(COC)/C(=C/C[C@H](OC(=O)c1ccncc1)c1ccccc1OCCO)c1cnc2ccccc2c1 | 1.54 | -1.77 (inactive) | -0.997 (inactive) | -0.252 (inactive) | 2.94 | 0.395 (inactive) | -0.345 | 1.44 | 1.02 | 0.0024 | 1.32 | 0.29 | -0.627 | 0.321 (inactive) | 1.45 | 1.32 | 0.788 | 1.48 | 0.864 | 1.54
2 | COc1ccc(C#Cc2ccc3c(c2)[C@]2(C(=O)N3)[C@H](c3ccc(O)cc3)N3[C@H](c4ccccc4)[C@H](c4ccccc4)OC(=O)[C@H]3[C@@H]2C(=O)O)cc1 | 0.525 | 1.11 (inactive) | -1.18 (inactive) | 0.0572 (inactive) | 3.12 | 1.43 (inactive) | -0.383 | -0.28 | -0.17 | -0.0507 | 1.04 | -0.901 | -0.596 | -0.518 (inactive) | 0.368 | 0.74 | -0.209 | -0.114 | -0.474 | 0.326
3 | COCCOC(=O)N1C(=O)[C@@]2(c3cc(C#CCC(C(=O)OC)C(=O)OC)ccc31)[C@H](C(=O)N1CCc3cc(OC)c(OC)cc3C1)[C@H]1C(=O)O[C@H](c3ccccc3)[C@H](c3ccccc3)N1[C@@H]2c1ccc(OCCO)cc1 | 1.54 | 1.94 (inactive) | 0.667 (inactive) | 4.23 (inactive) | 2.73 | -0.402 (inactive) | -0.0259 | 1.4 | 1.08 | 0.0961 | 1.37 | 0.0202 | 0.0313 | 0.382 (inactive) | 1.24 | 1.31 | 0.936 | 1.3 | 0.943 | 0.541
4 | CN(C)CCCCNC(=O)[C@@H]1C[C@@H]2C(=O)N[C@@H](Cc3ccccc3)C(=O)N2[C@@H]1c1cccc(OCCO)c1 | 1.55 | -5.59 (inactive) | -1.63 (inactive) | -1.09 (inactive) | 1.5 | 2.67 (inactive) | -0.125 | 1.45 | 1.06 | -0.131 | 0.769 | 0.0115 | 0.393 | -1.88 (inactive) | 0.407 | 0.727 | 0.404 | 1.26 | 1.28 | 0.0765
5 | Cc1cc(C)cc(N2C(=O)CSC2c2cccc([N+](=O)[O-])c2)c1 (stereo not given) | 1.56 | 0.0032 (inactive) | 0.223 (inactive) | 1.37 (inactive) | 2.39 | 1.58 (inactive) | 0.154 | 0.713 | 1.04 | 0.213 | 1.13 | 0.94 | 0.398 | 1.07 (inactive) | 1.15 | 1.29 | 0.279 | 1.35 | 0.905 | -0.639
